# According to the supplement of paper PMC6555819:
# Tests used:
# Assay in all cases: PBM binding z-score (relative to random genomic background probes); higher = stronger binding; sequences stand for … in GC…GCGATTGACAGCGTAGAATGAAGG
# [1] = system: FXR:RXRa (NR concentration 270 nM, RXRa partner concentration 90 nM)
# How it was run: (§1)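 Antibodies against each partner of ligand-free nuclear receptor dimers (one per run) detected binding on custom Agilent 4×180K protein-binding microarrays after 1 h incubation. The double-stranded probes had 34-nt variable regions carrying direct-repeat seeds, single-nucleotide variants, half-site ablations and random human genomic background sequences. Binding z-scores, from regression-normalized fluorescence, use the random background probes as reference.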
# [2] = system: LXRa:RXRa (NR concentration 270 nM, RXRa partner concentration 90 nM)
# How it was run: as §1
# [3] = system: LXRa homodimer (NR concentration 270 nM)
# How it was run: as §1
# [4] = system: LXRb:RXRa (NR concentration 270 nM, RXRa partner concentration 90 nM)
# How it was run: as §1
# [5] = system: LXRb homodimer (NR concentration 270 nM)
# How it was run: as §1
# [6] = system: PPARa:RXRa (NR concentration 270 nM, RXRa partner concentration 90 nM)
# How it was run: as §1
# [7] = system: PPARg:RXRa (NR concentration 180 nM, RXRa partner concentration 90 nM)
# How it was run: as §1
# [8] = system: PPARg:RXRa 270nM:90nM, anti-RXR (NR concentration 270 nM, RXRa partner concentration 90 nM)
# How it was run: as §1
# [9] = system: PPARg:RXRa 30nM:10nM, anti-RXR (NR concentration 30 nM, RXRa partner concentration 10 nM)
# How it was run: as §1
# [10] = system: PPARg:RXRa 90nM:30nM, anti-RXR (NR concentration 90 nM, RXRa partner concentration 30 nM)
# How it was run: as §1
# [11] = system: PPARg:RXRa DBDmut IVT, anti-RXR (DBD mutation: RXRa K156A/R161A, NR concentration 270 nM, RXRa partner concentration 90 nM)
# How it was run: as §1
# [12] = system: PPARg:RXRa IVT, anti-PPARg (NR concentration 270 nM, RXRa partner concentration 90 nM)
# How it was run: as §1
# [13] = system: PPARg DBDmut:RXRa IVT, anti-PPARg (DBD mutation: PPARg1 K132A/R137A, NR concentration 270 nM, RXRa partner concentration 90 nM)
# How it was run: as §1
# [14] = system: PPARg DBDmut IVT, anti-PPARg (DBD mutation: PPARg1 K132A/R137A, NR concentration 270 nM)
# How it was run: as §1
# [15] = system: PPARg homodimer (NR concentration 180 nM)
# How it was run: as §1
# [16] = system: PXR:RXRa (NR concentration 270 nM, RXRa partner concentration 90 nM)
# How it was run: as §1
# [17] = system: PXR homodimer (NR concentration 270 nM)
# How it was run: as §1
# [18] = system: RARa:RXR (NR concentration 270 nM, RXRa partner concentration 90 nM)
# How it was run: as §1
# [19] = system: RARa homodimer (NR concentration 270 nM)
# How it was run: as §1
# [20] = system: RARb:RXRa (NR concentration 270 nM, RXRa partner concentration 90 nM)
# How it was run: as §1
Sequence,PBM binding z-score [1],PBM binding z-score [2],PBM binding z-score [3],PBM binding z-score [4],PBM binding z-score [5],PBM binding z-score [6],PBM binding z-score [7],PBM binding z-score [8],PBM binding z-score [9],PBM binding z-score [10],PBM binding z-score [11],PBM binding z-score [12],PBM binding z-score [13],PBM binding z-score [14],PBM binding z-score [15],PBM binding z-score [16],PBM binding z-score [17],PBM binding z-score [18],PBM binding z-score [19],PBM binding z-score [20]
ATCGAAAGGTCCAGGTGAGTATAGAGAAAGGGAA,0.612,0.816,0.0552,0.22,0.494,0.594,0.347,0.503,0.287,0.512,0.212,0.948,0.53,0.059,0.583,0.112,0.251,0.303,0.409,1.24
GCTCGGAGGACATGGTCAGAGCTTTGTCCGTAGA,-0.823,-0.697,-0.873,-1.01,-1.56,-0.666,-0.763,-0.775,-1.35,-1.09,-0.304,-0.659,-2.23,-2.05,-2.26,-0.77,-0.911,-0.833,-1.56,0.679
TCTCGGAGGACACGAAGGTCAGAGATTTCCAGAG,1.38,0.932,0.277,1.25,-0.387,1.83,0.75,1.93,2.37,2.23,1.66,1.24,-0.127,-0.972,1.21,1.86,1.02,2.11,-0.144,3.4
AGAATCAGGTTATTAAGATCAGGGAATTGCGGTC,0.5,0.587,0.33,0.473,0.697,1.16,0.693,1.04,0.466,0.97,2.96,2.28,0.999,0.854,1.29,0.516,0.602,0.644,1.45,1
CGTCCAAGGTCAAAAGTCAGTGAAGAGATGACGG,6.47,5.19,0.641,3.79,1.42,5.14,5.67,5.87,3.41,5,2.6,3.24,0.212,-0.048,1.17,3.92,0.638,4.84,0.448,4.63
CCGAGTAGGTTATGGCGCATTCAGGCAACGGTGA,-0.0642,0.163,-0.0103,0.076,-0.283,0.62,0.319,0.503,-0.377,0.107,3.17,1.71,-0.391,-0.415,0.648,-0.289,-0.0371,0.131,0.249,0.551
GCGACTGGGGCAAAGTAGGTTACCATAAGGTTGG,0.147,0.172,-0.28,0.557,-0.493,2.29,2.59,3.18,0.758,2.3,5.3,5.17,-0.411,-0.49,-0.0778,0.322,-0.231,0.681,-0.558,1.21
CAAACTAGGTCAAATGTCAAAGTCGAGCCAACCA,5.99,4.61,1.45,3.78,1.49,6.77,11.8,9.72,9.92,10.8,8.77,8.6,1.94,1.58,2.71,3.16,0.325,4.96,1.02,4.26
ACTAGTTGGACAGCTGAGGTCACACACAATTCGG,3.1,2.78,1.59,3.3,0.683,3.53,1.65,1.76,0.342,1.41,0.874,1.88,0.609,0.717,1.73,4.67,1.34,4.57,1.08,3.33
ATCTCTAGGTAATGATAGTTCAGTGAATGCAAAT,0.391,3.56,0.99,0.864,0.755,0.625,0.774,0.986,0.371,0.513,2.25,2.17,1.1,1.74,1.21,1.12,0.747,0.583,0.965,0.694
AATACAGGGTCATCGTATGCCAGAGTACGCACAG,7.33,5.98,1.87,4.34,1.25,5.64,6.62,5.86,2.88,4.57,2.86,4.36,4.37,2.02,2.61,4.31,0.464,5.23,0.493,4.21
ATCGAAAGGTCGACGAGCTGAGTATACACCGTTT,4.14,3.16,0.028,2.59,0.389,4.22,2.33,2.87,1.17,1.72,0.472,1.18,0.525,1.06,0.589,2.22,-0.245,2.78,0.204,3.72
TCTCGGAGGACACGAAAGGTCAGAGCGCGACATC,3.05,4.07,2.95,3.16,-0.239,3.64,1.36,2.96,2.26,2.66,1.45,1.17,-0.212,-0.0951,3.06,4.27,0.685,4.73,1.1,4.27
GCAGACAGGTGAAACACAGGTAACTCAGGGTGGC,0.0737,0.312,-0.336,-0.415,-0.7,0.874,0.952,0.125,-0.424,-0.0605,0.926,0.641,-0.0327,-0.651,-0.0531,-0.0674,-0.462,0.56,-0.402,0.685
ACAGACAGGTGAGCGAAGGTAACTCAGCTGGACG,-0.11,-0.471,-0.638,-0.645,-0.759,0.0839,0.737,-0.0383,-0.389,0.269,0.465,0.783,0.567,-0.608,-0.706,-0.51,-0.963,0.056,-0.65,0.608
ATCGAAATGTCGACGAGGTGAGTATACACCGTTT,-0.0573,-0.263,-0.442,-0.0135,-0.0075,0.206,0.897,-0.108,0.151,-0.0963,-0.343,0.676,0.668,0.692,-0.253,-0.067,0.0399,0.312,-0.025,0.403
CGTCCAAGGTCCAAGGTCAGTGAAGAGATGACGG,1.55,1.08,0.179,1.1,-0.433,2.37,1.65,2.35,0.473,1.66,-0.345,0.595,-0.804,-0.592,1.34,1.67,0.584,2.28,0.674,3.29
CAAACTGGGTCAAGAGGTCAAAGTCCGCTTCCCG,6.73,6.26,5.68,5.53,1.32,6.47,9.59,8.33,7.11,8.47,7.83,8.28,2.26,1.72,5.48,6.28,2.74,7.7,1.96,5.29
